We go through 43 sequences from publication PMC7819943, “Rice protein-binding microarrays: a tool to detect cis-acting elements near promoter regions in rice”.

Whole data set: some 39,000 sequences, median “fluorescence intensity (a.u.)” near 4,300, cut for the highest 2% near 39,000. This excerpt belongs to a sample that is enriched for the highest values.

This experiment deals with T1, OsSMF1 (Oryza sativa, UniProt Q6ZLB0 1-436).
T1 sequence: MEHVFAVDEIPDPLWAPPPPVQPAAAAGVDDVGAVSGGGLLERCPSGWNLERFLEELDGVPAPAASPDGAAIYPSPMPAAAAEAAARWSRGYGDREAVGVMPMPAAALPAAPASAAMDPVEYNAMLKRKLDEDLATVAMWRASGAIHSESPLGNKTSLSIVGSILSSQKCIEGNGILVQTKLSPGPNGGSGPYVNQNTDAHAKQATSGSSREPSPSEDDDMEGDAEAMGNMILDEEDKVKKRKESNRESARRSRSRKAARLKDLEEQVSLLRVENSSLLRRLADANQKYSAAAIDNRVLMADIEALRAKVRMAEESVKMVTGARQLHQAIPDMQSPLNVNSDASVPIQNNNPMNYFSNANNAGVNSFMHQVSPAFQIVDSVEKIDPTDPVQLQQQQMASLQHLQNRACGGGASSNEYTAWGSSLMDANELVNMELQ
The experiment is described as follows: protein-binding microarray (RPBM); PBS, 2% BSA, 51.3 ng/ul salmon testes DNA, 50 uM zinc acetate, 200 nM TF, 25 C, 1 h; high values mean tight binding. As to conditions: protein: recombinant; tags: N-terminal polyhistidine and DsRed monomer fusion (pET32a); chain copies: 2; label: CyDye5-dUTP incorporated in the synthesized complementary strand; 3' TTTTT single-stranded linker to array surface; dsDNA, one strand shown. The procedure, abridged: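 The binding signal is fluorescence intensity per feature, in arbitrary units, read on an Axon 4000B scanner. Polyhistidine- and DsRed-tagged transcription factors (N-terminal fusions) from E. coli BL21-CodonPlus were purified on Ni–NTA and applied at 200 nM for 1 h at 25 °C to a double-stranded, BSA-blocked custom Agilent array in buffer with 50 µM zinc acetate.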
For the sequence “TCCCGTGCAGCCGTGGCAGCCGCGCGCTGCTCGAGTCCGGCGGAGTCACCTAGTGCAG”, the binding signal was 4470 fluorescence intensity (a.u.).
For “TCGATTGGGGATTGGGGATTGGGGATCAGGAGGGATGGGGCGGAGTCACCTAGTGCAG”, the binding signal is 4350 fluorescence intensity (a.u.).
The figure for “GCTTGCGCCAAAACCAAACATAGAGCAGCAATAGAGAGGACGGAGTCACCTAGTGCAG” is 3610 fluorescence intensity (a.u.).
The figure for “ATTTCAATGTCAAGATGAGAAGGGAATTTAAGAGCCTGCACGGAGTCACCTAGTGCAG” is 22800 fluorescence intensity (a.u.); for “GTGTCATTTCATTCACTGGTCGGCTATATCTGGGCATATGCGGAGTCACCTAGTGCAG” it is 53800 fluorescence intensity (a.u.).
With “ATTGGTATGGTATATTCATACCATAACATAAGAACAATAACGGAGTCACCTAGTGCAG” the figure was 21200 fluorescence intensity (a.u.); with “TGACTCAGTATCGATCTGACGTGGCGCTTACGTGGCAATTCGGAGTCACCTAGTGCAG”, 48000 fluorescence intensity (a.u.); with “ATGCAAAAGATATATAGGCTTGTTTTACTGAAGGTGGCTTCGGAGTCACCTAGTGCAG”, 39100 fluorescence intensity (a.u.).
With “AATATAATGGCCGCTCGCTGATGGGTGCGTCATGCACCCTCGGAGTCACCTAGTGCAG”, the binding signal was 4060 fluorescence intensity (a.u.).
With “GATGCACCACTGCTGCGTCGCACGTTCCACCCCATTCCACCGGAGTCACCTAGTGCAG” the figure was 3520 fluorescence intensity (a.u.); with “AGAGGCATGGGAGTCATGTTCAGGGTGATGGGAGATGGAGCGGAGTCACCTAGTGCAG”, 3260 fluorescence intensity (a.u.).
In the case of “CCGCGCTCACCTGCCGGGCGTGGCGCGCCGCGGTGGCCTCCGGAGTCACCTAGTGCAG”, the binding signal is 3140 fluorescence intensity (a.u.).
Regarding “CTTCCATATATCCTTGTCACAAGCTAGCTCACAAAACTTCCGGAGTCACCTAGTGCAG”, the binding signal is 4680 fluorescence intensity (a.u.).
“ACACAGCCACGCCCGTACGCAGCTACGTACGCACGCATCACGGAGTCACCTAGTGCAG”: the binding signal is 5670 fluorescence intensity (a.u.).
For the sequence “GCGCGCCACGCCACGCCACGCGCCCACGCCTCGCCTCGCCCGGAGTCACCTAGTGCAG”, the binding signal is 10000 fluorescence intensity (a.u.).
On to “TGTGTTCCCTTTCGGTACGTTGTATTTCGACCCTGACGTTCGGAGTCACCTAGTGCAG”, for which the binding signal was 42700 fluorescence intensity (a.u.).
The figure for “GCCTCCACCTCGCTGCTGCTCCGCCAGCTAGTAGCCGCCACGGAGTCACCTAGTGCAG” is 3350 fluorescence intensity (a.u.); for “GAGAGAGAGAGGAGATAATAAAATACTCGATATTGAATTGCGGAGTCACCTAGTGCAG” it is 42500 fluorescence intensity (a.u.); for “CCCCTTCATGCCAGCACGCTCCCCACATCCACCCACCACCCGGAGTCACCTAGTGCAG” it is 3320 fluorescence intensity (a.u.).
Regarding “GAAAATTTGAGCAAAATTTAGTTGAATTTGAACAAATATTCGGAGTCACCTAGTGCAG”, the binding signal is 6670 fluorescence intensity (a.u.).
Take “CTGTGTGAACAACAAATCAATGGCCACGTCATATATGTACCGGAGTCACCTAGTGCAG”: the binding signal is 16800 fluorescence intensity (a.u.).
With “CGCCAACACGACGCTGTGCCGTGGCGCGCCGACAATCATCCGGAGTCACCTAGTGCAG”, the binding signal is 3600 fluorescence intensity (a.u.).
For “TAAATAATTGCCATTGCCATGCTGCCACGTGTCATGGGACCGGAGTCACCTAGTGCAG”, the binding signal is 49900 fluorescence intensity (a.u.).
In the case of “GCAGCCACGACGCCCGCCAATGCTGCCGCCGCCATCGATGCGGAGTCACCTAGTGCAG”, the binding signal is 5300 fluorescence intensity (a.u.).
Take “AAGCTAGCGGTCACCCAGTCAGCTCACCCCGAGACGCACCCGGAGTCACCTAGTGCAG”: the binding signal is 4400 fluorescence intensity (a.u.).
With “AAATTGCCACGTAAGTGCCATGTCATATGAAGACCGAGTCCGGAGTCACCTAGTGCAG” the figure was 17800 fluorescence intensity (a.u.); with “ACGACACTACCAATTGTTTGGCCTTCAATCCAAACTAGCACGGAGTCACCTAGTGCAG”, 3500 fluorescence intensity (a.u.); with “AATCCGCCGAGGGACTTATTGTGACCGGTTTTGATTAGTTCGGAGTCACCTAGTGCAG”, 19600 fluorescence intensity (a.u.).
Regarding “AGAGGGGAGGAAGAAGGAAGGAGAGATGGGTCCGACATGTCGGAGTCACCTAGTGCAG”, the binding signal is 26900 fluorescence intensity (a.u.).
On to “CGCAAACATTTTCGGAATATACGAATCCAGCGTTGCACTGCGGAGTCACCTAGTGCAG”, for which the binding signal was 3250 fluorescence intensity (a.u.).
In the case of “CCTCCTCGCTGCCCAGCCACCGCCGCCCTCCCGTCCCGCGCGGAGTCACCTAGTGCAG”, the binding signal is 3490 fluorescence intensity (a.u.).
For the sequence “CTGTTGCCTACTCCCTCCTCAATCCTGCAGAAGTTTCTGACGGAGTCACCTAGTGCAG”, the binding signal was 3240 fluorescence intensity (a.u.).
On to “AGTGTCAGTACACACACTAGCTTCTCTCACCGGCTCTCCGCGGAGTCACCTAGTGCAG”, for which the binding signal is 3210 fluorescence intensity (a.u.).
With “CGTACTCATCTCCTACACATCATCTCCAATTAATCTAATTCGGAGTCACCTAGTGCAG” the figure was 3180 fluorescence intensity (a.u.); with “CGGCCGCGTCAGGGAGGACGCCGCGCGGCACTACTTCCGGCGGAGTCACCTAGTGCAG”, 3870 fluorescence intensity (a.u.).
As to “CAATCCAACCGTCGTCGCGCCGCACACCGGCCACCCACCCCGGAGTCACCTAGTGCAG”, the binding signal was 20700 fluorescence intensity (a.u.).
“GGGCGGAGCTGGTGCGGAGGGTGGCGTGGCAGCTCGAGGACGGAGTCACCTAGTGCAG”: the binding signal is 5260 fluorescence intensity (a.u.).
Turning to “TTTCTCCACGTCAGCGAAACCACCTATATATATACTGCCACGGAGTCACCTAGTGCAG”, the binding signal is 14300 fluorescence intensity (a.u.).
With “AACCTCAATGTTCCACGTCATCATTAATTTACAGCCGTTGCGGAGTCACCTAGTGCAG” the figure was 39400 fluorescence intensity (a.u.); with “GCTCCTCGCGCTGCTCATCATCCTCCCCTCCACGCCGCCGCGGAGTCACCTAGTGCAG”, 4730 fluorescence intensity (a.u.); with “CACTTGGTAATTACTTCTACTATGTCATCCTTATCATAATCGGAGTCACCTAGTGCAG”, 3200 fluorescence intensity (a.u.).
Consider “TGCTGAGTGAGTGATGAGTGTGCGAATGTGTGATCGATCGCGGAGTCACCTAGTGCAG”, for which the binding signal was 3860 fluorescence intensity (a.u.).
Consider “AGCTTCATCTGCAATCCTCCGCTGATCTCTCCCTGTCCGGCGGAGTCACCTAGTGCAG”, for which the binding signal is 3940 fluorescence intensity (a.u.).
